# Screening data deposited in PubChem by National Center for Advancing Translational Sciences (NCATS).
# ELG1 genotox – qHTS screen for small molecules that induce genotoxicity in human embryonic kidney (HEK293T) cells expressing luciferase-tagged ELG1. 1.3% of 330,000 active. HEK293T ELG1-luciferase reporter, luminescence, 16 h. Potency, µM (doses to about 46 µM), for the others: top-dose activity change, positive = activation, most hits filed as activators; note: % of control where 0% means no effect; nearly all actives have a fitted effect of over 60% in size
#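 DMSO vehicle served as control against compound-treated ELG1-luciferase HEK293T cells; exposure lasted 16 hr at 37 °C and 5% CO2, followed by ONE-Glo luminescence detection after 30 min.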
# ELG1 repair inh – qHTS screen for small molecules that inhibit ELG1-dependent DNA repair in human embryonic kidney (HEK293T) cells expressing luciferase-tagged ELG1. AID 504467, 2011. HEK293T ELG1-luciferase reporter, luminescence, 16 h; DNA damage induced by 5-fluorouridine. Potency, µM (top dose mostly 46.1 µM), for inactives: at the highest dose activity change, negative = inhibition, usual class: inhibitors. 2.3% of 330,000 active; note: % is set by controls: 0 for no effect and ±100 for the full control effect; nearly all actives have a fitted effect of over 55% in size
#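 Overnight (16 hr) co-exposure of 2,000 cells/well to 5-fluorouridine and compound at 37 °C preceded detection. Luciferase was quantified via ONE-Glo luminescence; loss of signal denotes inhibition.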
# SMN2 splice enh – qHTS Assay for Enhancers of SMN2 Splice Variant Expression. HEK293 SMN2-luciferase splicing reporter, luminescence, 30-36 h. Potency, µM (highest dose often 46.1 µM), for inactives: at the highest dose activity change, positive = activation, actives largely listed as activators. 2.8% of 210,000 active; note: % of control where 0% means no effect; nearly all actives have a fitted effect of over 55% in size
#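 HEK293 cells carry an SMN2 minigene-luciferase reporter in which exon 7 inclusion puts luciferase in frame. Cells were seeded at 2000 cells/well, attached for 10-12 hours, then exposed to compounds for 30-36 hours at 37C before ONE-Glo luminescence.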
# NPC1 prom act – qHTS Assay for NPC1 Promoter Activators. Huh7 NPC1 promoter luciferase reporter, 24 h. AID 485313, 2010. Potency, µM (titrated, usually from 9.22 µM), inactives show top-dose activation, actives largely listed as activators. 2.4% of 320,000 active; note: % of control where 0% means no effect; nearly all actives have a fitted effect of over 60% in size
#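 Stable NPC1-promoter luciferase Huh7 line; cpd (DMSO) 24 h, 37 °C, 5% CO2; Amplite luciferase reagent 10 min RT; luminescence readout. qHTS format.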
# Rab9 promoter act – qHTS Assay for Rab9 Promoter Activators; Huh7 Rab9 promoter-luciferase reporter, luminescence, 24 h; Potency, µM (highest dose often 9.22 µM), for the others: at the top dose activation, negative = inhibition, usual class: activators; 2.8% of 320,000 active; AID 485297, 2010; note: % of control where 0% means no effect; nearly all actives have a fitted effect of over 60% in size
#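 Rab9 promoter-driven luciferase in stably transfected Huh7 cells; 1500 cells/well rested 2 h, exposed to compound in DMSO for 24 h at 37 °C, 5% CO2. Luminescence read 10 min after adding luciferase reagent at ambient temperature.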
# FLuc modulator – qHTS profiling assay for firefly luciferase inhibitor/activator using purifed enzyme and Km concentrations of substrates (counterscreen for miR-21 project) | Luciferin 4-monooxygenase (Photinus pyralis), P08659 | purified FLuc, Km substrates, luminescence inhibition | Potency, µM (highest dose often 57.5 µM), without a hit: top-dose activity change, negative = inhibition, usual class: inhibitors | 6.9% of 360,000 active;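 note: plate controls were vehicle for no effect and reference inhibitor for full effect; nearly all actives have a fitted effect of over 55% in size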
# Target sequence (P08659 whole entry, looked up): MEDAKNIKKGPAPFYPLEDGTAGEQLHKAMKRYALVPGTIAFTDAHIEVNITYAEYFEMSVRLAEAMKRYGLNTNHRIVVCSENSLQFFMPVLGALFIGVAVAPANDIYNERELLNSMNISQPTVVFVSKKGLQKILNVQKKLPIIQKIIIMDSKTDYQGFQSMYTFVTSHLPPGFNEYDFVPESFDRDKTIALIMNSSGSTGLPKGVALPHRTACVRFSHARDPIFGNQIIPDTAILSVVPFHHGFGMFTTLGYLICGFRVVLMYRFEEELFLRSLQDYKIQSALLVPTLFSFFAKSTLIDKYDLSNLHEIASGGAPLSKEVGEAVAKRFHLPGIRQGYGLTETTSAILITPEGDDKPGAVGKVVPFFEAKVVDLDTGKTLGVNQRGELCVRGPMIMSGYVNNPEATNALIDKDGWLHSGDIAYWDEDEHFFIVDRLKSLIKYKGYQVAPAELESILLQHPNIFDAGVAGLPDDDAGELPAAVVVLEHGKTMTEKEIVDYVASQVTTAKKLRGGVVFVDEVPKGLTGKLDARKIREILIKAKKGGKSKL
#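 Purified P. pyralis luciferase (10nM final) with 10uM D-luciferin and 10uM ATP (Km levels) in 50mM Tris acetate pH 7.5, 10mM Mg acetate, 0.01% Tween-20, 0.05% BSA; qHTS 6-point titration, ~60 µM downward; luminescence read.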
# * = called active by the depositor; ? = inconclusive; nt = no result shown; [ ] = dose if it differs, or a comment. This is a sample that favours compounds with a hit; in the whole collection about 9.3% have one here. Calls come from the whole dose curve; as a rule, active = well fitted curve in the direction sought with a large enough effect; inconclusive = small, poorly fitted or top-dose-only effect, or another doubt; inactive = no such curve, though single readings can be large; an effect the other way counts as inactive or inconclusive. Potency is the fitted concentration of half-maximal effect.
SMILES,ELG1 genotox,ELG1 repair inh,SMN2 splice enh,NPC1 prom act,Rab9 promoter act,FLuc modulator
Cc1ccc2[nH]c(SCC(=O)N3CCOCC3)nc2c1C,?,?,6.3µM*,?,3.5µM*,15µM*
CCCn1c(=O)c(C(=O)Nc2ncccc2C)c(O)c2ccccc21,-5%,-6%,-19%,0%,-2%,-3%
COc1cc(/C=N/NC(=O)c2ccc3c(c2)OCO3)ccc1O,?,?,nt,17%,18%,17µM*
O=C(C[C@@H]1C/C=C\C[C@H](Cc2ccc(F)cc2)C(=O)OC[C@H]2CCCN2C1=O)N[C@H](CO)Cc1ccccc1,-6%,?,nt,nt,nt,nt
CCN(CC(=O)Nc1ccc(C(C)=O)cc1)CC(=O)Nc1ccccc1C(F)(F)F,0%,-13%,nt,-3%,-7%,-2%
COC(=O)c1[nH]c2ccc(Cl)cc2c1NC(=O)CN1CCc2cc(OC)c(OC)cc2C1,7%,9.2µM*,-2%,-1%,-2%,-1%
NC(=S)N1OC[C@@H]2COc3ccc4ccccc4c3[C@@H]21,-5%,12µM*,-50%,7%,-7%,-10%
Cc1cccc(NC(=O)C2CC(=O)N(Cc3ccccc3)C2)n1 (stereo unspecified),18%,?,nt,0%,-2%,10%
COc1ccc(NC(=O)C2CCN(c3ccc(Sc4ccc(C)cc4)nn3)CC2)cc1,nt,nt,0%,nt,nt,-4%
Cn1c(N)c(C(=O)COC(=O)CNC(=O)c2ccc(Cl)cc2Cl)c(=O)n(C)c1=O,1%,?,nt,nt,nt,nt
Cc1cc(=O)oc2cc(NC(=O)c3ccccc3Cl)ccc12,15µM*,?,nt,3.2µM*,3.5µM*,11µM*
CCOC(=O)/C(=C/c1ccc(N2CCC(c3ccccc3)=N2)cc1)C(C)=O,21µM*,?,-70%,?,?,-6%
CC(C)COc1cccc(C(=O)Nc2ccc(CN3CCOCC3)cc2)c1,-8%,?,nt,3%,2%,?
CSc1ncccc1C(=O)OCC(=O)NC(C)(C)C,2%,-9%,1%,-1%,-3%,5%
Cc1cc(C(=O)Nc2sc3c(c2C#N)CCC3)no1,6.5µM*,?,?,-3%,29%,5.4µM*
COc1ccc(Nc2cc(C)c3cc(NC(=O)Cc4ccc(Cl)cc4)ccc3n2)cc1,nt,nt,nt,nt,nt,-1%
O=C(Nc1ccc(F)c(Cl)c1)NC1CC1,0%,-16%,nt,-1%,13%,-3%
CCN(CC)C(=O)Cn1cnc2sc(C(=O)N3CCN(Cc4ccc5c(c4)OCO5)CC3)c(C)c2c1=O,-10%,8.2µM*,-70%,-1%,-5%,-7%
O=C(NC1CCN(Cc2ccccc2)CC1)c1cn(-c2ccccc2)nc1-c1cccnc1,-18%,-13%,nt,0%,-5%,-8%
COC(=O)Cc1cc(OC)c(OC)cc1S(=O)(=O)N(C)C,-2%,6%,13%,-5%,8%,-2%
Cc1cccc(C)c1NC(=O)CSc1nc2ccccc2c2nc(CCc3c(C)n[nH]c3C)nn12,nt,nt,nt,nt,nt,4%
CCN(CC)c1ccc(/C=N/NC(=O)CNC(=O)c2ccc3c(c2)OCCO3)cc1,-3%,1%,nt,3%,6%,17µM*
FC(F)(F)c1ccc(/C=N/NC(=S)NC2CCCCC2)cc1,2%,-19%,3%,0%,6%,-1%
C#CCn1cccc(C(=O)Nc2ccc(OC)cc2)c1=O,14%,?,nt,29%,19%[1.84 µM],19µM*
O=C(NCCCO)Nc1ccc2nc(-c3ccco3)c(-c3ccco3)nc2c1,2%,-8%,-20%,0%,7%,11µM*
SMILES,ELG1 genotox,ELG1 repair inh,SMN2 splice enh,NPC1 prom act,Rab9 promoter act,FLuc modulator
O=C(O)c1cc(-c2ccccc2)n[nH]1,1%,?,-1%,-1%,0%,-11%
CC(C)OCCCn1c(SC(C)C(=O)NC2CC2)nc2ccccc2c1=O (stereo unspecified),6%,?,nt,2%,-3%,-1%
CC(C)C(=O)Nc1cccc(-c2csc(-c3ccccc3)n2)c1,-1%,10%,?,-2%,-1%,17µM*
CN1N=C(C(=O)N2CCc3c([nH]c4ccccc34)C2c2ccccc2Cl)CCC1=O (stereo unspecified),?,?,nt,14%,5µM*,15µM*
CN(C)/C=C(\C(=O)c1ccccc1)c1nnnn1-c1ccccc1,0%,-3%,nt,-4%,-3%,-1%
CCOC(=O)CSCc1nc(-c2ccc(Cl)cc2)oc1C,3%,24%,-19%,2%,-8%,17µM*
C=CCOc1ccc(C(=O)Nc2ccccc2C(=O)NCc2cccnc2)cc1,-1%,-25%,nt,-20%,-13%,?
COc1ccc(-c2oc(=O)c3cc(OC)c(OC)cc3c2C#CCCO)cc1,2%,16µM*,nt,nt,nt,nt
N#C/C(=C\c1ccc[nH]1)C(=O)Nc1ccccc1Cl,?,?,nt,0.71µM*,?,-16%
CCOc1ccc(CCNC(=O)c2ccc3c(=O)n4c(nc3c2)CCCCC4)cc1,-14%,16µM*,nt,-3%,-1%,-11%
CC(=O)c1sc(NC(=O)c2cccc(N3C(=O)CCC3=O)c2)nc1-c1ccccc1,2%,21%,nt,-2%,-1%,?
Cc1cc(SCC#N)n2nc(C)c(-c3ccccc3)c2n1,-8%,23µM*,-31%,-4%,-4%,?
Cc1ccccc1-c1nc2cc(Cl)ccc2o1,?,?,nt,?,?,2.1µM*
COc1cccc(NC(=O)Nc2cccs2)c1,2%,?,?,19%,?,24µM*
O=C1/C(=C/c2ccccc2Cl)SC(=S)N1CCC(=O)N1CCCCC1CCO (stereo unspecified),-8%,-1%,nt,-8%,-5%,?
CC1CCCC(C)N1C(=O)COC(=O)c1cccc(S(=O)(=O)N(C)c2ccccc2)c1 (stereo unspecified),-3%,-26%,nt,-2%,-5%,?
COCCCNc1ncnc2c1cnn2-c1ccc(F)cc1,nt,nt,nt,nt,nt,11µM*
CCCCc1ccc(NC(=O)OC)cc1,8%,?,-13%,13%,15%,17µM*
O=C(O)C1SCCN1S(=O)(=O)c1ccc(N=NN2CCOCC2)cc1 (stereo unspecified),0%,-20%,nt,-2%,-8%,1%
COc1ccc(/C=C/c2nnc(NC(=O)C(C)(C)C)s2)cc1,2%,6%,nt,22%,19%,8.5µM*
